# From the OligoGym collection
# Target: RSPH9
# Assay: pooled miR-30 sensor sort-seq; sequence = guide strand
# Settings: shRNA
# Note: reference of the scale not given here.
row,Sequence,sensor-assay potency score (higher = more potent)
1,TCTTATTCTTTAGCTCAACAGG,-1.48
2,TATTTCTTCTTCAAAGACTTTT,-0.914
3,TATTCTTTAGCTCAACAGGCTC,-1.09
4,TTCACCTTCATTCACCTTCTGC,-0.502
5,TTTGGGAATGTCATGCTCCAAG,-0.888
6,TTATTCTTTAGCTCAACAGGCT,-0.377
7,TTAACCAGCATAAGAGACGTGA,0.0215

# Target: RTF1
# Assay: as above
# Settings: shRNA
row,Sequence,sensor-assay potency score (higher = more potent)
1,TTTTTCTTGATTTCAAATCTTC,-0.239
2,TTTGAGACAAACTCTAAACGGA,0.185
3,TTGAGATTTCTTGTCTAGTTTC,-0.921
4,TTTCTCTGTCATCTGTTCCAGA,-0.00304
5,TACTTTGAACAGATCTTCTGAG,0.376
6,TTCTTGATTTCAAATCTTCTTT,-0.27
7,TTGAGACAAACTCTAAACGGAA,-0.778
8,TACAATCTCTTCAATGTCCTGA,0.771
9,TTCATCATCAGAGTAGACCTCA,0.818
10,ATTGATTTCATCTAGAGTGGGC,0.501
11,TTCGTTTTTCTCGCTCTGCTTT,-0.471
